Assay results as given in PubChem BioAssay AID624330 (Southern Research Specialized Biocontainment Screening …, 2012).
The whole screen tested about 340,000 compounds, of which about 2,100 (0.62%) were called active. Not all results are given here. Entries with a potency or affinity are not part of this list. Values without a mark were called inactive.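 The calls were made as follows: active = first-screen hits whose inhibition reached a set limit at any dose in the follow-up dose series; inconclusive = inhibition above the set first-screen limit but never retested; inactive = the rest.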

Molecular target: Rac GTPase-activating protein 1 (Homo sapiens) (UniProt Q9H0H5)
Assay: MgcRacGAP GTPase-activating activity inhibitors, confirmation, biochemical, ADP Hunter fluorescence, primary and confirmatory (AID 624330);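 also: fluorescence reports GDP produced by GAP-driven GTP hydrolysis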
Conditions: MgcRacGAP-stimulated Rac1 GTP hydrolysis, at 30 µM, hits give high values, GST-tagged Rac1 F28L mutant substrate

Chain of Rac GTPase-activating protein 1 (Homo sapiens) (Q9H0H5 whole entry, looked up): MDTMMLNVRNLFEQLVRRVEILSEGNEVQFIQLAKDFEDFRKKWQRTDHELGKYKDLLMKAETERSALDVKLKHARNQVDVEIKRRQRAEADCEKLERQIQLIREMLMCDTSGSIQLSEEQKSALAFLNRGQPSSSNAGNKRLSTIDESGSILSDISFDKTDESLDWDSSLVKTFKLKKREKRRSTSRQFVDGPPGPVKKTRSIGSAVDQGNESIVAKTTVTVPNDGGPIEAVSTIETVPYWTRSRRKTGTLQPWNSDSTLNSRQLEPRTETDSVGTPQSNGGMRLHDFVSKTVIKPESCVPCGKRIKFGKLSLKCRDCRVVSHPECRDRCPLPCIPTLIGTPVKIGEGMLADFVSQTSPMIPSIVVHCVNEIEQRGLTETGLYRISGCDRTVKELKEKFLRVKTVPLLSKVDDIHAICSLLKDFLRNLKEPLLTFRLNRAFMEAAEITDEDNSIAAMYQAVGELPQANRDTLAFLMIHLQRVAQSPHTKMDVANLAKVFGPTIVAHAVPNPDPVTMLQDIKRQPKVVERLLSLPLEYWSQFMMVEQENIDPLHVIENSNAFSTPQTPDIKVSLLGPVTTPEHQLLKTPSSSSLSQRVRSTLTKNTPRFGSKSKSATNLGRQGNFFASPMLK

| Structure (SMILES) | inhibition |
| --- | --- |
| COc1ccc(F)cc1S(=O)(=O)NCC1CCCO1 (stereo not drawn) | 1.18% |
| O=C(CSc1nc(-c2ccco2)cc(C(F)(F)F)n1)Nc1ccc2c(c1)OCO2 | 4.87% |
| Cc1nc(Nc2cccc(O)c2)c2c3c(sc2n1)CCC3 | 10.2% |
| Cc1ccc(CNc2nc(C)nc3sc4c(c23)CCC4)cc1 | 5.5% |
| O=C(c1cccc(S(=O)(=O)N2CCCCCC2)c1)N1CCN(c2ccccc2F)CC1 | 2.31% |
| COc1ccccc1OCC(=O)N1CCCC(Nc2ccc(F)c(F)c2)C1 (stereo not drawn) | 7.15% |
| COc1ccccc1OCC(=O)N1CCCC(Nc2ccc(C)c(C)c2)C1 (stereo not drawn) | 14.2% |
| O=C(CCCn1cncn1)N1CCCC(Nc2ccc(F)cc2)C1 (stereo not drawn) | 5.12% |
| O=C1CCCN1CCC(=O)N1CCCC(Nc2ccc(F)cc2)C1 (stereo not drawn) | 7.82% |
| COc1ccc(NC2CCCN(C(=O)CSc3ccccn3)C2)cc1OC (stereo not drawn) | 30.4% |
| CC(C)c1ccc(NC2CCCN(C(=O)CCCn3cncn3)C2)cc1 (stereo not drawn) | 6.88% |
| O=C(CSc1ccccc1)N1CCCC(Nc2ccccc2)C1 (stereo not drawn) | 8.49% |
| O=C1CCCN1CCC(=O)N1CCCC(Nc2ccc(F)c(F)c2)C1 (stereo not drawn) | 7.57% |
| C[C@@H]1CN([C@@H](C)CO)C(=O)c2cc(Br)cnc2O[C@@H]1CN(C)C(=O)Nc1ccc(F)cc1 | 9.67% |
| C[C@H](NC(N)=O)C(=O)OCC(=O)Nc1ccc(OC(F)F)cc1 | 5.01% |
| COc1ccc(C2C(C(=O)NCc3ccco3)CCC(=O)N2c2ccc(OC)cc2)cc1 (stereo not drawn) | -1.81% |
| O=C(CN1CCCC1)Nc1cccc(Cl)c1 | 6.77% |
| CN(CCOc1ccc(Cl)cc1)C(=O)c1cccc(S(=O)(=O)N2CCN(c3ccc(F)cc3)CC2)c1 | 2.42% |
| COc1cccc(/C=N/n2c(C3CCCCC3)n[nH]c2=S)c1O | 17.5% |
| COc1cccc(/C=N/n2c(-c3n[nH]c4c3CCC4)n[nH]c2=S)c1OC | 10.4% |
| COc1ccc(/C=N/n2c(SC)nnc2-c2ccccc2)cc1C | 12.1% |
| COc1ccc(/C=N/n2c(C)nnc2C)c(OC)c1OC | 8.6% |
| COc1ccc(/C=N/n2c(SC)nnc2-c2ccccc2)c(OC)c1OC | 10.5% |
| COc1ccc(/C=N/n2c(-c3ccc(C)cc3)n[nH]c2=S)cc1OC | 8.75% |
| COc1ccc(/C=C/C(=O)OC2CCCCC2CN(C)C)cc1 (stereo not drawn) | 1.25% |

| Structure (SMILES) | inhibition |
| --- | --- |
| CCN1CNC(=S)N(c2cccc(C)c2C)C1 | 7.09% |
| O=C(O)C1(S(=O)(=O)c2ccc(Cl)cc2)CCC1 | 6.58% |
| Cc1cccc(N2N=C(C(=O)Nc3nc(C)cs3)CCC2=O)c1 | 10.5% |
| O=C(Nc1cccnc1)c1ccccc1F | 6.52% |
| O=C1Nc2ccccc2/C1=N\N1CCOCC1 | 3.01% |
| O=C1Nc2ccccc2C1=NN1CCCCCC1 | -3.27% |
| CCN(Cc1ccccc1)S(=O)(=O)c1ccc(S(=O)(=O)N2CCN(CCC#N)CC2)cc1 | -2.32% |
| Cc1ccc(NC(=O)CN(C)C(=O)CCSc2ccc(F)cc2)cc1 | 5.93% |
| COc1cccc(CN(C)C(=O)c2ccc(C)c(S(=O)(=O)N3CCCCC3)c2)c1 | 3.14% |
| COCCN(C(=O)CNC(=O)c1cccs1)C(C(=O)NC1CCCC1)c1cccs1 (stereo not drawn) | 8.07% |
| COc1ccc(NC(=S)NCCSc2ccc(Cl)cc2)c(OC)c1 | -1.73% |
| CC(=O)Nc1ccc2c3c(cccc13)CC2 | 3.29% |
| c1ccc(Nc2ccc3c4c(cccc24)CC3)cc1 | 16.2% |
| O=[N+]([O-])c1ccccc1N=Nc1ccc(O)cc1 | 9.07% |
| COCc1[nH][nH]c(=O)c1C=Nc1ccccc1 | 9.38% |
| O=C(OCc1ccccc1Cl)c1cccnc1Cl | -1.97% |
| CCCCn1c(N)c(N(CCOC)C(=O)C(C)N2C(=O)c3ccccc3C2=O)c(=O)[nH]c1=O (stereo not drawn) | 0.26% |
| CC(OC(=O)c1ccc(Cl)c([N+](=O)[O-])c1)C(=O)N1CCN(Cc2ccccc2)CC1 (stereo not drawn) | 3.69% |
| CCOc1ccccc1C(=O)NCC(=O)N(C)Cc1ccccc1C | 6.49% |
| COc1ccccc1N(C)S(=O)(=O)c1ccc(C(=O)Nc2cccc(Br)c2)cc1 | 4.53% |
| COc1cccc(-n2c(=O)c3ccccc3n3c(=S)[nH]nc23)c1 | 13.7% |
| CCc1ccc(-n2c(=O)c3ccccc3n3c(=S)[nH]nc23)cc1 | 12.2% |
| CCOC(=O)c1oc2ccccc2c1NC(=O)C(C)(C)C | 4.02% |
| O=C(c1ccccc1)c1ccc(N2CCOCC2)c(F)c1 | 9.91% |
| Cc1cccc(C(=O)N2CCC(N3CCC(C(=O)N4CCOCC4)CC3)CC2)c1 | 7.61% |

| Structure (SMILES) | inhibition |
| --- | --- |
| CCC1Sc2ccccc2N(CC(=O)NC2CC2)C1=O (stereo not drawn) | -0.26% |
| Cc1cc(C)cc(N2C(=O)C=CC2=O)c1 | 1.25% |
| O=C(O)c1cccc(N2C(=O)C=CC2=O)c1 | 9.07% |
| COc1cccc(C(=O)NCC(c2ccco2)N2CCc3ccccc3C2)c1 (stereo not drawn) | 7.73% |
| Cc1cccc(N2C(S)=C(C#N)C(=O)NC2c2ccco2)c1 (stereo not drawn) | 48.2% |
| N#CC1=C(S)N(c2ccccc2)C(c2cccs2)NC1=O (stereo not drawn) | 53% |
| N#CC1=C(S)N(c2ccc(F)cc2)C(c2cccs2)NC1=O (stereo not drawn) | 38.9% |
| Cc1ccccc1N1C(S)=C(C#N)C(=O)NC1c1cccs1 (stereo not drawn) | 39% |
| COC(=O)c1nnc(-c2ccccc2)nc1OC | 4.64% |
| CCN(CC(=O)Nc1ccccc1C(F)(F)F)C(=O)c1cc(-c2cccs2)nn1-c1ccccc1 | 1.06% |
| CCC(=O)OCc1cc(=O)oc2ccc3ccccc3c12 | 9.78% |
| O=C(c1cncc(Br)c1)N1CCN(S(=O)(=O)c2ccc3ccccc3c2)CC1 | 2.91% |
| Nc1nccnc1C(=O)OCC(=O)NC1CCCc2ccccc21 (stereo not drawn) | 2.06% |
| CCN1CCN(c2sc(S(=O)(=O)CC)nc2S(=O)(=O)c2ccc(Cl)cc2)CC1 | 13.7% |
| Cc1ccc(C2=N/C(=C\c3cccs3)C(=O)N2Nc2ccccc2)cc1 | 4.5% |
| Cc1nccn1CCOc1ccc(Cl)cc1 | 19.6% |
| COc1ccc(OCC(O)Cn2ccnc2C)cc1 (stereo not drawn) | -5.32% |
| C/C(=N\Nc1nc2ccccc2[nH]1)c1ccc2c(c1)OCCO2 | 14.6% |
| C/C(=N\Nc1nc2ccccc2[nH]1)c1ccccn1 | 16.1% |
| C/C(=N\Nc1nc2ccccc2[nH]1)c1ccc2c(c1)OCO2 | 29.4% |
| C/C(=N\Nc1nc2ccccc2s1)c1cccs1 | 15.9% |
| O=C(Nc1nc2ccccc2[nH]1)c1cccs1 | 5.07% |
| C/C(=N\Nc1nc2ccccc2[nH]1)c1ccc([N+](=O)[O-])cc1 | 9.3% |
| COc1ccc(CN2C(=O)c3cccnc3C2=O)cc1S(=O)(=O)N1CCCCC1 | 5.59% |
| CCN1CCN(c2ccc(NC(=O)c3ccccc3F)cc2Cl)CC1 | 10.3% |

| Structure (SMILES) | inhibition |
| --- | --- |
| O=C(CSc1nc(=O)n2ccccc2n1)N1CCC(Cc2ccccc2)CC1 | 2.37% |
| CC(C)Nc1nc(NC2CCCC2)nc(N2CCOCC2)n1 | -6.17% |
| Cc1cccc(NS(=O)(=O)c2cccc(C(=O)N3CCCCCCC3)c2)c1 | 7.59% |
| CCOC(=O)C1=C(C)NC(C)=C(C(=O)OCC)C1C(=O)O | -2.63% |
| Oc1ccc(/C=C/c2ccnc3ccccc23)cc1 | 20.5% |
| CN(C)c1ccc(/C=C/c2ccc3ccccc3n2)cc1 | 10.9% |
| O=c1[nH]c2ccccc2nc1/C=C/c1ccc(F)cc1 | 2.77% |
| C(=C\c1ccc2ccccc2n1)/c1ccccc1 | -0.19% |
| O=C(Nc1cccc(S(=O)(=O)NC2=NCCCCC2)c1)c1cc(-c2ccc(Cl)cc2)nc2ccccc12 | 9.39% |
| Cc1ccc(-c2nnc(SCC(=O)Nc3nc4c(s3)CCCC4)n2C)cc1 | 10.7% |
| COc1ccc(O)c(/C=N/NC(=O)CCC(=O)Nc2ccc(C)cc2)c1 | 5.47% |
| Cc1cccc(NC(=O)CCC(=O)N/N=C/c2cc([N+](=O)[O-])ccc2O)c1 | 5.13% |
| Cc1ccc(NC(=O)CCC(=O)N/N=C/c2ccccc2O)cc1 | -6.53% |
| COc1ccc(O)c(/C=N/NC(=O)CCC(=O)Nc2cccc(C)c2)c1 | 6.29% |
| COc1ccc(N2CCN(C(=O)COC(=O)Cc3ccc(F)cc3)CC2)cc1 | 17.9% |
| C[C@@H]1CN([C@H](C)CO)C(=O)CCCn2nncc2CO[C@H]1CN(C)Cc1ccc(O)cc1 | 7.18% |
| Cn1c(SCC(=O)N2CCOCC2)nnc1-c1ccco1 | -0.83% |
| O=C(c1cc(-c2ccco2)on1)N1CCOCC1 | 2.62% |
| Cc1cccc(N2C(=O)C(O)=C(C(=O)c3cccs3)C2c2ccc(F)cc2)n1 (stereo not drawn) | 11.6% |
| O=C(CC(=O)c1ccccc1)Nc1cc(C(F)(F)F)ccc1Cl | -0.8% |
| CC1CCN(CC(=O)Nc2cc(C(F)(F)F)ccc2Cl)CC1 | 6.71% |
| COc1ccc(OC)c(NC(=O)CC2(CC(=O)O)CCCC2)c1 | 5.41% |
| O=C(Nc1cccc(-n2cnnn2)c1)c1cc2ccccc2o1 | 0.98% |
